Records with an inconclusive call do not appear. Active and inactive are the calls of the source. Rule for the calls: active = hit-call score of the fitted dose curve at least 0.9, where 1 is the maximum; inconclusive = response in the unintended direction; inactive = score below 0.9.

Chain of human Phosphoinositide 3-kinase alpha (PI3Ka), PIK3CA (gene 5290) (P42336 whole entry, looked up): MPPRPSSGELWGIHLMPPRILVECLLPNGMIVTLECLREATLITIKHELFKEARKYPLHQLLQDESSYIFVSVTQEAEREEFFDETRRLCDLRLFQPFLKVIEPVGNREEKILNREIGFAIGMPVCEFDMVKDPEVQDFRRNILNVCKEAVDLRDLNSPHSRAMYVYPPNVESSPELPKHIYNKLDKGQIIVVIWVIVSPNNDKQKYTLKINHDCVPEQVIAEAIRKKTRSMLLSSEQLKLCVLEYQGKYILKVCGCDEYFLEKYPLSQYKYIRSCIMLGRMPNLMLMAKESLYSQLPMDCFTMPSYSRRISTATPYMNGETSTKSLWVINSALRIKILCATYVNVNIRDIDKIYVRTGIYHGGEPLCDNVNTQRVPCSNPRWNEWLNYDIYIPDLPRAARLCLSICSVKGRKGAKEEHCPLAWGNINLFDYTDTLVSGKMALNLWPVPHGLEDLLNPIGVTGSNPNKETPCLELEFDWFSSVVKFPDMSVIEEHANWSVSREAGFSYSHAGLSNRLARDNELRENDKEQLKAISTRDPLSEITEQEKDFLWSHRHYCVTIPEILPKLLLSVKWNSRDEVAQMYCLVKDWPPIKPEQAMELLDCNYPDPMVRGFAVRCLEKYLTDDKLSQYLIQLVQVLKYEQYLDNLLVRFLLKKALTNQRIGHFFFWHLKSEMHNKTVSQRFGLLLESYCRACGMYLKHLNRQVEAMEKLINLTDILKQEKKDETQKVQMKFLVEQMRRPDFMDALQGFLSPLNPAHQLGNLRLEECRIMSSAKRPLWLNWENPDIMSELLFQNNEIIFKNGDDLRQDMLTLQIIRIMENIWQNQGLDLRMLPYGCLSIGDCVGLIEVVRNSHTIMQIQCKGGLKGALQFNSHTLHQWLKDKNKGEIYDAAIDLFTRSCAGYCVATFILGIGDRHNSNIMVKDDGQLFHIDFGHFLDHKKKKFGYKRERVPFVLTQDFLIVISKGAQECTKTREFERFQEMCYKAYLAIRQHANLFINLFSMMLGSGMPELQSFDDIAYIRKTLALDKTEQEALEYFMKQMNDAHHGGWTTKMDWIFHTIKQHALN

The experiment has as its target human Phosphoinositide 3-kinase alpha (PI3Ka), PIK3CA (gene 5290) (UniProt P42336). Put plainly: NVS_ENZ_hPI3Ka: NovaScreen (NVS) Enzymatic Assay for human Phosphoinositide 3-kinase alpha (PI3Ka) (AID 2283196). The procedure: NVS_ENZ_hPI3Ka is a biochemical, single-readout assay that uses extracted gene-proteins in a cell-free assay. Measurements were taken 1 hour after chemical dosing in a 384-well plate.NVS_ENZ_hPI3Ka is one of one assay component(s) measured or calculated from the NVS_ENZ_hPI3Ka assay. It is designed to make measurements of enzyme activity, a form of enzyme reporter, as detected with fluorescence intensity signals by Fluorescence and electrophoretic mobility shift technology.Data from the assay component NVS_ENZ_hPI3Ka was analyzed into 1 assay endpoint. This assay endpoint, NVS_ENZ_hPI3Ka, was analyzed in the positive analysis fitting direction relative to DMSO as the negative control and baseline of activity. Using a type of enzyme reporter, loss-of-signal activity can be used to understand changes in the enzymatic activity as they relate to the gene PIK3CA. Furthermore, this assay endpoint can be referred to as a primary readout, because this assay has produced multiple assay endpoints where this one serves a enzymatic activity function. To generalize the intended target to other relatable targets, this assay endpoint is annotated to the kinase intended target family, where the subfamily is phosphoinositol kinase.
Binding assays used specific radioligands (tritiated, iodinated) with non-radioactive competitive displacement ligands in agonist or antagonist protocols (as indicated) and various reference compounds and inhibitors to titrate specific binding to receptors and transporters. Most enzyme assays (CYPs, kinases, phosphatases, proteases, HDACs) used recombinant protein and specific substrates (fluorescence mostly, some colorimetric and radioactive) and inhibitors, followed by a biochemical separation of substrate and product. All assays for the biochemical HTS were initially run in duplicate at a single concentration (10 uM for CYP450 assays and 25 uM for all others). Assay-chemical combinations meeting a pre-defined threshold (e.g., 30% inhibition and other criteria defined below) were then run in singleton concentration-response format with maximum concentration of 20 uM for CYPs and 50 uM for all others. Each assay was run with positive and negative controls, and concurrent controls on every plate. The follow-up (secondary) screen tested active chemical-pairs in concentration series, as well as a few additional assays not tested in the primary screen, some selected negative inactives, and several cases re-run in the concentration series for confirmatory purposes.
As for `CC(=O)/C=C/C1=C(C)CCCC1(C)C`, the compound was called inactive. Usually AC50 stands for the concentration at which the activity in the assay is half-maximal. `CCn1c2ccccc2c2cc(N)ccc21`: the half-maximal activity concentration (AC50) is 9320 nM (active). With `CCCCC/C=C/C=C/C=O`, the call was inactive.

Regarding `C#C[C@]1(O)CC[C@H]2[C@@H]3CCC4=Cc5oncc5C[C@]4(C)[C@H]3CC[C@@]21C`, the compound was called inactive. As for `O=C1OC2(c3cc(Br)c(O)c(Br)c3Oc3c2cc(Br)c(O)c3Br)c2c(Cl)c(Cl)c(Cl)c(Cl)c21`, the AC50 was 1860 nM (active).

For `N#Cc1ccccc1`, the compound was classed as inactive. Still for that read-out and setting: next, `COC(=O)c1ccc(C)cc1`: “inactive”; `CCO[Si](CCCS)(OCC)OCC`: “inactive”; `CCCCC(CC)COCCC#N` (configuration not stated): “inactive”. Take `O=C=NC1CCC(CC2CCC(N=C=O)CC2)CC1` (configuration not stated): the call was inactive.

As to `COC(=O)OC`, the compound was called inactive. For `CC1CCC2CC1C2(C)C` (configuration not stated), the AC50 was 1820 nM (active).
